Measured values as given in PubChem BioAssay (NCI).
The panel holds about 83,000 compounds, 20% with a hit somewhere; the sample as a whole holds those more often.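 Assay: single dose, 48 h. Readout: percent growth (0 = no net growth; negative = cell death). Active: <10.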 Unmarked numbers belong to inactive results. The source made the active and inactive calls.

How the values were obtained:
Assay in all cases: NCI-60 one-dose screen, 48 h (100 = growth as untreated, 0 = no growth, -100 = all killed)
Settings in all cases: 10 µM unless noted
NCI-H23 lung = tested on: NCI-H23 lung
NCI-H226 lung = tested on: NCI-H226 lung
NCI-H322M lung = tested on: NCI-H322M lung
HOP-62 NSCLC = tested on: HOP-62 NSCLC
NCI-H460 lung = tested on: NCI-H460 lung
HOP-92 NSCLC = tested on: HOP-92 NSCLC
NCI-H522 lung = tested on: NCI-H522 lung
A549/ATCC NSCLC = tested on: A549/ATCC NSCLC
786-0 renal = tested on: 786-0 renal
COLO 205 colon = tested on: COLO 205 colon
DU-145 prostate = tested on: DU-145 prostate
K-562 leukemia = tested on: K-562 leukemia
MALME-3M melanoma = tested on: MALME-3M melanoma
MDA-MB-231 breast = tested on: MDA-MB-231 breast
RXF 393 renal = tested on: RXF 393 renal
SF-268 CNS = tested on: SF-268 CNS
SF-295 CNS = tested on: SF-295 CNS
SF-539 CNS = tested on: SF-539 CNS
UACC-257 melanoma = tested on: UACC-257 melanoma
M14 melanoma = tested on: M14 melanoma

Compound	growth (NCI-H23 lung)	growth (NCI-H226 lung) [%]	growth (NCI-H322M lung)	growth (HOP-62 NSCLC)	growth (NCI-H460 lung)	growth (HOP-92 NSCLC) [%]	growth (NCI-H522 lung)	growth (A549/ATCC NSCLC)	growth (786-0 renal)	growth (COLO 205 colon)	growth (DU-145 prostate)	growth (K-562 leukemia)	growth (MALME-3M melanoma)	growth (MDA-MB-231 breast)	growth (RXF 393 renal)	growth (SF-268 CNS) [%]	growth (SF-295 CNS)	growth (SF-539 CNS)	growth (UACC-257 melanoma) [%]	growth (M14 melanoma)
COc1ccc2c(c1)c(-c1nc(-c3c[nH]c4ncccc34)cs1)cn2CCCN1CCCCC1	73.1%	70.8	56.4%	37.4%	5.78% (active)	24.9	67.6%	41.3%	-75.1% (active)	-74.9% (active)	46.1%	-58.8% (active)	-70.9% (active)	29.3%	35.9%	52.7	68.2%	-63.6% (active)	71.8	-84.1% (active)
CN(CSc1ccc(Cl)cc1)c1ccc(CSc2ccc(Cl)cc2)cc1	90.6%	43.3	86.4%	118%	62%	57.2	32%	50.5%	31.6%	41%	87.8%	83.7%	102%	22.2%	68.7%	43.3	70.5%	47.4%	76	49.7%
C#CCn1c2c(c3ccccc31)C[C@]1(C)[C@H]3CC[C@@H]4[C@@H]5C(=CCC[C@H]5C(=C)C)CC[C@@]4(C)[C@]3(C)CC[C@H]1C2(C)C	106%	102	103%	97.1%	99.8%	124	96.5%	102%	106%	104%	108%	91.9%	110%	101%	128%	97.8	107%	97.1%	108	100%
OCC1OC(n2cnc3c(Cl)ncnc32)CC1O (stereo not given)	118%	97.7	101%	114%	104%	89.5	101%	104%	107%	104%	113%	103%	97.5%	106%	103%	99.1	114%	96.2%	110	104%
COc1cc2nc(Cl)nc(Nc3cccc(C(=O)/C=C/c4ccccc4)c3)c2cc1OC	68.6%	66.1	90.3%	70.1%	89%	82.2	56.9%	74.5%	52.7%	62.9%	87.7%	9.16% (active)	78%	67.6%	68.4%	85.9	69.5%	2.74% (active)	96.5	51.2%
CC1(C)NCCC[C@]2(C)[C@H]3CC[C@@H]4[C@H]5[C@H](C(=O)/C=C/c6ccccn6)CC[C@]5(CO)CC[C@@]4(C)[C@]3(C)CC[C@@H]12	72.9%	85.5	86.4%	77%	25.1%	35.6	54.4%	36.9%	85.4%	-74.3% (active)	67.7%	-2.17% (active)	73.6%	71.1%	56.7%	78.7	88.8%	86.1%	64	61.1%
CC1(C)CC[C@]2(CO)CC[C@]3(C)C(=CC[C@@H]4[C@@]5(C)CC[C@H](NCO)C(C)(C)[C@@H]5CC[C@]43C)[C@@H]2C1	-64.8% (active)	43.1	7.27% (active)	-32.1% (active)	-70.5% (active)	22.2	-29.5% (active)	-50% (active)	-80% (active)	-71.5% (active)	-49.9% (active)	-36.8% (active)	-76.3% (active)	-80% (active)	-88% (active)	63.1	-30.5% (active)	-18.5% (active)	10.5	-53% (active)
